Bioassay records as filed in PubChem.
VHR inh color: VHR1 (DUSP3) phosphatase inhibition. P51452. recombinant VHR phosphatase, colorimetric substrate read-out. inhibition, % at 20 µM. hit rate 0.7% among 50,000; in the data active = inhibition above about 60%
Target sequence (P51452 whole entry, looked up): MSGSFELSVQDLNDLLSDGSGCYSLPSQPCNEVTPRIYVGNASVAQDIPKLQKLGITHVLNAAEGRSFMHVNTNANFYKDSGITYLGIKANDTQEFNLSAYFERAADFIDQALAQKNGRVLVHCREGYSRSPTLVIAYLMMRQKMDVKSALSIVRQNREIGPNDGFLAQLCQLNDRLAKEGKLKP
* hit, by the source's call. This is one part of a sample in which hits are shown more often than they occur.

SMILES	VHR inh color
N#C/C(=C\c1ccc(-c2ccc3c(c2)COC3=O)o1)C(N)=O	35
O=C1NC(=S)N(c2cccc(Br)c2)C(=O)/C1=C/c1ccc(O)c(Cl)c1	-5
O=C(O)c1cccc(-c2ccc(/C=N/Nc3ccc([N+](=O)[O-])cn3)o2)c1	90*
O=c1c2ccccc2nc(/C=C/c2c[nH]c3ccccc23)n1-c1cccc([N+](=O)[O-])c1	4
O=C1/C(=C/C=C/c2ccccc2)SC(=S)N1CCS(=O)(=O)O	85*
Cc1ccc(C)n1-c1ccc(Cl)c(C(=O)O)c1	-6
Cc1ccc(N2NC(=O)/C(=C/c3ccc4c(c3)OCO4)C2=O)cc1C	-6
O=C(Nc1ccc(-c2nc3ccccc3s2)c(O)c1)c1cc2ccccc2o1	-7
Cc1c(Cl)ccc2c1NC(C(=O)O)C1CC=CC21 (stereo unspecified)	84*
O=C1/C(=C\c2ccc(C(F)(F)F)cc2)SC(=S)N1c1cccc(Cl)c1	-12
COc1cc(C=Nc2ccc(Nc3ccccc3)cc2)ccc1OCc1ccccc1	2
CCCCCCCCS(=O)(=O)c1sc2nc(C)cc(C)c2c1N	12
Cc1cccc(N2C(=O)C(=O)/C(=C(\O)c3ccccc3)C2c2ccccc2[N+](=O)[O-])c1 (stereo unspecified)	-3
COc1ccc(C2C3C(=O)N(c4ccccc4)C(=O)C3N3CCCN23)cc1 (stereo unspecified)	89*
O=C(COc1ccc(Cl)cc1Cl)NCc1ccncc1	0
O=C1NC(=S)N(c2ccccc2)C(=O)/C1=C/c1ccc(Cl)cc1Cl	89
COC(=O)c1c(NC(=O)c2ccccc2Cl)sc2c1CCCCCC2	6
O=[N+]([O-])c1ccc2c(c1)C1C=CCC1C(c1ccc(Cl)cc1)N2 (stereo unspecified)	-8
O=C(COc1ccc(Br)cc1)NCc1ccncc1	-2
N#CC1=C(SCc2ccccc2)NC(=O)C(C#N)C12CCCCC2 (stereo unspecified)	-9
CC(=O)Nc1ccc(C2Nc3cc(C)c(C)cc3NC3=C2C(=O)CC(C)(C)C3)cc1 (stereo unspecified)	100*
COc1ccccc1-n1c(/C=C/c2ccco2)nc2ccccc2c1=O	0
CC(=O)c1ccc(N2C(=O)C=CC2=O)cc1	84*
O=c1[nH]c(=O)n(-c2ccc(F)cc2)c(O)c1C=Nc1ccc2c(c1)OCO2	-6
COc1ccc(OC)c(/C=C2/SC(=S)N(C)C2=O)c1	-44
SMILES	VHR inh color
O=C1C(=O)N(c2ccccn2)C(c2cccc(Cl)c2)/C1=C(\O)c1ccc(Cl)cc1 (stereo unspecified)	-11
CSc1ccc(C2NC(=O)c3ccccc3N2)cc1 (stereo unspecified)	14
COc1cc(C=O)ccc1Oc1ccc([N+](=O)[O-])cn1	-4
CCC12c3ccccc3C(c3ccccc31)C1C(=O)N(c3ccc(C)c(Cl)c3)C(=O)C12 (stereo unspecified)	0
C=CCOc1c(I)cc(/C=C2/C(=O)NC(=O)N(c3cccc(C)c3)C2=O)cc1OC	13
Cc1ccc(NCC(=O)N/N=C\c2cc(Cl)ccc2O)cc1	-5
COc1ccc(CNC(=O)COc2cc(C)c(Cl)c(C)c2)cc1	-11
COc1ccc(S(=O)(=O)N2CCN(CCN3C(=O)c4cccc5cccc(c45)C3=O)CC2)cc1[N+](=O)[O-]	-1
COc1ccc(C(=O)CCNc2ccccc2)cc1	-16
Cc1cc(C)c(NC(=O)C2C3CCC4C(CCC32)C4(Cl)Cl)c(C)c1 (stereo unspecified)	103*
COC(=O)C1=C(C)NC(=O)NC1c1ccc(SC)cc1 (stereo unspecified)	2
O=c1nc(/C=C/c2ccc(N3CCCC3)cc2)cc(C(F)(F)F)[nH]1	108*
CCc1ccc(-n2c(C)cc(/C=C3/NC(=S)NC3=O)c2C)cc1	-16
Cc1ccc(S(=O)(=O)N2CCN(C(=O)COc3ccc(Cl)cc3)CC2)cc1	87*
O=C1C2C(C(=O)N1/N=C/c1ccc(Cl)cc1)C1C=CC2C12CC2 (stereo unspecified)	11
Cc1ccc([N+](=O)[O-])cc1Cc1ccc(Cl)cc1	-58
O=C(/C=C/c1ccco1)Nc1ccc(-c2nc3ccccc3s2)c(O)c1	75*
COc1ccc(N2C(=O)/C(=C/c3ccc(-c4ccccc4[N+](=O)[O-])o3)C(=O)NC2=S)cc1	81*
CCCOC(=O)c1c(N)sc2c1CCC2	8
CCCn1c(/C=C(/OC(=O)c2ccccc2)c2ccccc2)nc2ccccc21	-14
C=CCN1C(=O)/C(=C\c2ccc(-c3cc([N+](=O)[O-])ccc3C)o2)C(=O)NC1=S	74*
COC(=O)c1ccc(COc2ccc3c(-c4ccccc4)cc(=O)oc3c2C)cc1	-7
Cn1ccnc1SCC(=O)N1c2ccccc2-c2c(ssc2=S)C1(C)C	37
Cc1cc(/C=C2\C(=O)NC(=S)N(c3cccc(Br)c3)C2=O)c(C)n1C	-13
Cc1nc(N)sc1-c1csc(Nc2ccc(S(N)(=O)=O)cc2)n1	26
SMILES	VHR inh color
c1ccc(-c2cnnc3c2[nH]c2ccccc23)cc1	-17
O=C(O)CCCCCN1C(=O)C(O)=C(C(=O)/C=C/c2ccccc2)C1c1ccc(O)cc1 (stereo unspecified)	-12
Cc1ccc(-c2ccccc2)n1-c1ccc(Cl)c(C(=O)O)c1	44
CCN(CC)C(=O)c1cc(-c2ccc(C)cc2)nc2ccccc12	21
Cc1ccc(-c2ccccc2)n1-c1ccc(C(=O)O)cc1	6
O=[N+]([O-])c1ccc(S(=O)(=O)N/N=C/c2ccc3c(c2)OCO3)cc1	-19
O=C(COc1ccc(Cl)cc1Cl)OCc1ccccc1	-7
CCCCOC(=O)COC(=O)COc1c(Cl)cc(Cl)cc1Cl	-3
Cc1cc(C)cc(-n2c(O)c(/C=C3\C=Nc4ccccc43)c(=O)[nH]c2=O)c1	-14
O=C(/C=C/c1ccco1)NCc1ccc2c(c1)OCO2	-3
COc1ccc(CNS(=O)(=O)Cc2ccccc2)cc1	2
CC(C(=O)N1CCN(Cc2ccc(Cl)cc2)CC1)N1C(=O)c2ccccc2C1=O (stereo unspecified)	-14
Cc1ccc(C=C2C(=O)NC(=S)N(c3ccccc3F)C2=O)s1	12
COc1cc(NC(=O)c2ccc([N+](=O)[O-])cc2Cl)ccc1NC(=O)c1ccco1	3
O=C1CCCC2=C1C(c1ccc(F)cc1)Nc1ccc(C(=O)c3ccccc3)cc1N2 (stereo unspecified)	35
CCCC(=O)Nc1ccc(NC(=O)c2cc(Br)ccc2I)cc1	-14
COc1ccc(C2CC(=O)C3=C(C2)Nc2ccccc2NC3c2cccc(Oc3ccccc3)c2)cc1OC (stereo unspecified)	-7
Cc1cccc(NC(=O)C2C(c3ccccc3)C=CC(c3ccccc3)C2C(=O)O)c1C (stereo unspecified)	98*
Cc1cc(C(=O)N/N=C/c2ccc(-c3cccc(C(=O)O)c3)o2)n[nH]1	16
CC1=NN(c2ccc(S(N)(=O)=O)cc2)C(=O)/C1=C\c1ccc(C)s1	-15
